Each structure is given as a SMILES string. Results with a measured potency or affinity are listed apart.

This assay deals with Cryptococcus neoformans. Particulars: Concentration 20 uM; ASSAY_TEST Inhibition of Fungal Growth; detection method Resazurin; Absorption (OD600-OD570); plate type 384well; NBS; CORNING #3640.
As a reminder, the Inhibition is the relative decrease from the control value, in per cent. As for `NS(=O)(=O)c1cccc(-c2ccc3ncc(N4CCOCC4)nc3c2)c1`, the Inhibition is listed as -9.08%.
To `Nc1ccc(C(=O)Nc2ccc(-c3nc4ccccc4o3)cc2)cc1` belongs -12.24%.
For the compound `O=C(C1CCCCC1)N1CC(=O)N2CCc3ccccc3C2C1` (stereo unspecified) [PRAZIQUANTEL], the Inhibition is recorded as -6.4%.
For the compound `c1ccc(Oc2ccc(-c3cc(C4CCOCC4)[nH]n3)cc2)cc1`, the Inhibition was 0.97%.
On to `c1ccc(Oc2ccc(-c3cc(CN4CCOCC4)[nH]n3)cc2)cc1`, for which the Inhibition is reported as -6.41%.
Regarding `c1ccc(Oc2ccc(-c3cncc(-c4ccc5[nH]ccc5c4)n3)cc2)cc1`, the Inhibition is -8.14%.
As to `CCOC(=O)c1c(NC(=O)c2c(F)c(F)c(F)c(F)c2F)sc(C(N)=O)c1C`, the Inhibition is reported as -6.59%.
In the case of `O=C(Nc1cccc(Cl)c1)c1cnc(N2CCN(c3ccncc3)CC2)c(Cl)c1`, the Inhibition is -9.48%.
To `CC(C)(C)n1nc(-c2ccccc2)c2c(N)ncnc21` belongs -15.8%; to `CNc1nnc(Sc2cnn(-c3ccccc3)c(=O)c2Cl)s1`, -9.44%.
Consider `COc1cc(C(F)(F)F)nc2ccc(C)c(N)c12`, for which the Inhibition is -9.66%.
As to `CN1CCN(S(=O)(=O)c2ccc(-c3ccc4c(Nc5ccc6nn[nH]c6c5)ccnc4c3)cc2)CC1`, the Inhibition is listed as -7.38%.
As for `O=C(NCc1nnc2n1CCCCC2)c1ccc(-c2ccc(F)cc2)o1`, the Inhibition turned out to be 6.1%.
Take `Cc1cc(C)cc(COc2ccc3c(C)c(CCC(=O)O)c(=O)oc3c2C)c1`: the Inhibition is listed as -0.19%.
As to `COc1cc(-c2cc(-c3ccc(S(C)(=O)=O)cc3)cnc2N)ccc1O`, the Inhibition was -7.2%.
Take `CC(C)(C(=O)Nc1ccc(F)cc1)n1cc(-c2ccccc2F)cn1`: the Inhibition is recorded as -7.47%.
As for `COC(=O)C1=C(C)NC(C)=C(C(=O)OC(C)C)C1c1cccc2nonc12` (stereo unspecified) [ISRADIPINE], the Inhibition is -10.15%.
As to `Cc1cc(OCC(=O)NCc2ccccc2)c2cc(Br)ccc2n1`, the Inhibition is -5.48%.
Under `COc1cccc(CC(=O)N2CCC(n3c(C)nc4ccc(F)cc43)CC2)c1` stands -4.62%.
Turning to `CC(Oc1cccc(Cl)c1)C(=O)Nc1ccc2oc(-c3ccncc3)nc2c1` (stereo unspecified), the Inhibition is -15%.
Consider `O=[N+]([O-])c1cn2c(n1)OC[C@@H](OCc1ccc(OC(F)(F)F)cc1)C2` [PRETOMANID], for which the Inhibition is -5.11%.
Under `COc1nc2ccc(Br)cc2cc1[C@@H](c1ccccc1)[C@@](O)(CCN(C)C)c1cccc2ccccc12.O=C(O)C(F)(F)F` stands 56.58%; under `Cc1cc2nc(NC(=O)C(C)(C)C)nc(Cl)c2n1Cc1ccc(Cl)cc1`, -0.22%.
In the case of `O=C(C1CCN(c2nnc(-n3cccc3)s2)CC1)N1CCC(Cc2ccccc2)CC1`, the Inhibition is given as -9.35%.
As for `Cc1cc(Nc2ccncc2)n2nc(C)c(-c3ccccc3Cl)c2n1`, the Inhibition was -9.03%.
On to `Cl.O[C@@H](c1cc(C(F)(F)F)nc2c(C(F)(F)F)cccc12)[C@H]1CCCCN1`, for which the Inhibition came out at 1.73%.
Regarding `COc1ccc(-c2cnc3cnc(-c4cccc(OC(C)C)c4)cn23)cc1`, the Inhibition is given as -13.72%.
Under `COc1ccc2nc(C)cc(OCC(=O)NCc3ccccc3)c2c1` stands -4.71%.
`Cc1ccc2nc(C)c(-c3ccn(Cc4ccccc4)n3)n2c1`: the Inhibition is -8.36%.
As for `Nc1cccnc1Nc1ccc(Cl)cc1`, the Inhibition was -10.6%.
For the compound `Nc1ncc(-c2ccc(C(F)(F)F)nc2)cc1-c1ccc(C(F)(F)F)nc1`, the Inhibition is listed as -5.78%.
Turning to `Clc1ccc(CN2CCN(C3=NCCN3)CC2)cc1Cl`, the Inhibition is recorded as -10.37%.
To `Cc1cc(NC(=O)c2ccc(S(=O)(=O)N(Cc3ccccc3)C(C)C)cc2)no1` belongs -4.62%.
Under `Cc1cnc(N2CCN[C@@H](Cc3ccccc3)C2)nc1Oc1ccc(-n2ccnc2)cc1.Cl` stands -5.74%; under `O=C(Nc1nc(-c2ccccn2)cs1)C1CC1c1ccccc1F` (stereo unspecified), -9.59%; under `O=C(CN1CCOCC1)Nc1ccc2ncnc(Nc3ccc(OCc4cccc(F)c4)c(Cl)c3)c2c1`, -1.06%.
